The values below come from PubChem BioAssay (EPA / NIEHS).

The structures appear in SMILES notation. Several values for one entry are separate records, joined by “and”; a condition that tells them apart may be missing. Equal entries are not always repeated. Activity calls are given as the source filed them. How the source made its calls: active means hit-call score of the fitted dose curve at least 0.9, where 1 is the maximum; inactive means score below 0.9.

Test [1] is described as follows: BSK_3C_VCAM1: BioMAP Diversity Plus: 3C Assay for Vascular cell adhesion molecule 1 (VCAM1) Biomarker Activity (AID 2282999). The conditions noted are these: BioMAP 3C HUVEC, VCAM1 ELISA, cytokine-stimulated; actives raise or lower the signal. The gist of the method: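 Human umbilical vein endothelial cells were dosed with compound for 24 h, after which cell-surface VCAM-1 was quantified by ELISA. Bidirectional curve fitting used DMSO as negative control and activity baseline.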
On the technique in general: ELISA stands for enzyme-linked immunosorbent assay.

Read-out in test [2]: Intercellular Adhesion Molecule 1 (ICAM1), ICAM1 (gene 3383)
The experiment in a line: BSK_3C_ICAM1: BioMAP Diversity Plus: 3C Assay for Intercellular Adhesion Molecule 1 (ICAM1) Biomarker Activity (AID 2283003). The conditions noted are these: primary human endothelial cells (HUVEC); actives raise or lower the signal. The method in brief:
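HUVEC primary cells stimulated under 3C conditions; ICAM1 measured by ELISA 24 h after compound dosing. Curves fitted bidirectionally against the DMSO baseline. Overt cytotoxicity checked by SRB staining of parallel cultures.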

Test [3] can be described thus: BSK_3C_Proliferation: Cell Proliferation Assessment in the BioMAP Diversity Plus: 3C Assay (AID 2283006).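 On AC50: potency may reflect either rise or fall in cell number versus DMSO.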 The conditions noted are these: primary human endothelial cells (HUVEC). The method in brief:
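Subconfluent HUVEC (3C system) cultured with chemical; relative cell number read at 48 h by sulforhodamine B total-protein staining (0.1% SRB after 10% TCA fixation, 560 nm). Bidirectional fit relative to DMSO.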

Read-out in test [4]: E-selectin (Homo sapiens) (UniProt P16581)
The experiment in a line: BSK_3C_Eselectin: BioMAP Diversity Plus: 3C Assay for Eselectin Biomarker Activity (AID 2283015).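 On outcome: cell surface E-selectin protein quantified by ELISA 24 h after dosing.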 The conditions noted are these: primary human endothelial cells (HUVEC); actives raise or lower the signal. The gist of the method: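 Primary human umbilical vein endothelial cells (3C system) were dosed with chemical and cell-surface E-selectin measured by ELISA 24 h later. Bidirectional curve fitting used DMSO as negative control and baseline.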

Read-out in test [5]: Matrix Metallopeptidase 1 (MMP1), MMP1 (gene 4312)
The test is described as follows: BSK_BE3C_MMP1: BioMAP Diversity Plus: BE3C Assay for Matrix Metallopeptidase 1 (MMP1) Biomarker Activity (AID 2283024). The conditions noted are these: primary human bronchial epithelial cells; actives raise or lower the signal. The method in brief:
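Human primary bronchial epithelial cells (BE3C system) dosed for 24 h; MMP-1 quantified by ELISA. Bidirectional fit against DMSO; cytotoxicity tracked in parallel cultures by SRB total-protein staining.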

A short description of test [6]: BSK_BE3C_SRB: Viability Assessment in the BioMAP Diversity Plus: BE3C Assay (AID 2283028).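 On AC50: fitted both ways so AC50 may mark signal gain or loss versus DMSO.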 The conditions noted are these: primary human bronchial epithelial cells. The gist of the method:
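Human primary bronchial epithelial cells were exposed to test chemicals for 24 h. Total protein in parallel cultures was then measured by staining with 0.1% sulforhodamine B after 10% TCA fixation, with absorbance read at 560 nm. Activity was fitted bidirectionally against DMSO.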

Read-out in test [7]: Thrombomodulin, THBD (gene 7056)
The test is described as follows: BSK_3C_Thrombomodulin: BioMAP Diversity Plus: 3C Assay for Thrombomodulin Biomarker Activity (AID 2283029). The conditions noted are these: primary human endothelial cells (HUVEC); actives raise or lower the signal. The method in brief: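 Human umbilical vein endothelial cells were exposed to chemicals for 24 h; cell-surface thrombomodulin quantified by ELISA, with bidirectional fitting against DMSO baseline.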

Read-out in test [8]: Vascular cell adhesion molecule 1 (VCAM1), VCAM1 (gene 7412)
The test is described as follows: BSK_4H_VCAM1: BioMAP Diversity Plus: 4H Assay for Vascular cell adhesion molecule 1 (VCAM1) Biomarker Activity (AID 2283033). The conditions noted are these: primary human endothelial cells (HUVEC); actives raise or lower the signal. The gist of the method: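 Primary human umbilical vein endothelial cells, 4H stimulation system, treated for 24 h; cell-surface VCAM-1 quantified by ELISA. Bidirectional fitting against DMSO; cytotoxicity tracked by SRB total-protein staining in parallel cultures.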

Read-out in test [9]: Interferon-gamma inducible Protein 10 (IP10), CXCL10 (gene 3627)
The test is described as follows: BSK_BE3C_IP10: BioMAP Diversity Plus: BE3C Assay for Interferon-gamma inducible Protein 10 (IP10) Biomarker Activity (AID 2283034). The conditions noted are these: primary human bronchial epithelial cells; actives raise or lower the signal. The method in brief: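 Primary human bronchial epithelial cells, with IP-10 measured by ELISA 24 hours after chemical dosing. Bidirectional fit against DMSO; cytotoxicity checked by SRB total protein staining in parallel cultures.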

Read-out in test [10]: Monokine induced gamma interferon (MIG), CXCL9 (gene 4283)
The test is described as follows: BSK_BE3C_MIG: BioMAP Diversity Plus: BE3C Assay for Monokine induced gamma interferon (MIG) Biomarker Activity (AID 2283035). The conditions noted are these: primary human bronchial epithelial cells; actives raise or lower the signal. The gist of the method:
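ELISA read-out of MIG in human lung bronchial epithelial primary cultures, 24 h post-dosing. Bidirectional curve fit vs DMSO baseline.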

Read-out in test [11]: urokinase plasminogen activator (uPA), PLAU (gene 5328)
The experiment in a line: BSK_BE3C_uPA: BioMAP Diversity Plus: BE3C Assay for urokinase plasminogen activator (uPA) Biomarker Activity (AID 2283038).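 Further: uPA protein level quantified by ELISA in cell cultures; uPA read one day after compound addition.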 The conditions noted are these: primary human bronchial epithelial cells; actives raise or lower the signal. The method in brief: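 Human primary bronchial epithelial cells were exposed to chemical for 24 h, then uPA levels were measured by ELISA. Responses were fitted bidirectionally against DMSO as negative control and baseline. Parallel SRB staining of total protein gauged overt cytotoxicity.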

Read-out in test [12]: Interleukin-6 (IL6), IL6 (gene 3569)
The experiment in a line: BSK_CASM3C_IL6: BioMAP Diversity Plus: CASM3C Assay for Interleukin-6 (IL6) Biomarker Activity for (AID 2283040). The conditions noted are these: primary human coronary artery smooth muscle cells; actives raise or lower the signal.

Read-out in test [13]: Human Leukocyte Antigen - DR isotype (HLADR), HLA-DRA (gene 3122)
The test is described as follows: BSK_CASM3C_HLADR: BioMAP Diversity Plus: CASM3C Assay for Human Leukocyte Antigen - DR isotype (HLADR) Biomarker Activity (AID 2283043).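 Further: cell-surface HLA-DR protein level quantified by ELISA.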 The conditions noted are these: primary human coronary artery smooth muscle cells; actives raise or lower the signal.

Read-out in test [14]: Low-density lipoprotein receptor (LDLR), LDLR (gene 3949)
The test is described as follows: BSK_CASM3C_LDLR: BioMAP Diversity Plus: CASM3C Assay for Low-density lipoprotein receptor (LDLR) Biomarker Activity (AID 2283045).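 Further: LDLR protein level on the cell surface quantified by ELISA.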 The conditions noted are these: primary human coronary artery smooth muscle cells; actives raise or lower the signal.

Read-out in test [15]: Monocyte Chemoattractant Protein-1 (MCP1), CCL2 (gene 6347)
The test is described as follows: BSK_CASM3C_MCP1: BioMAP Diversity Plus: CASM3C Assay for Monocyte Chemoattractant Protein-1 (MCP1) Biomarker Activity (AID 2283046).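 Further: MCP-1 level quantified by ELISA 24 h after dosing.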 The conditions noted are these: primary human coronary artery smooth muscle cells; actives raise or lower the signal.

The nature of test [16]: BSK_CASM3C_Proliferation: Cell Proliferation Assessment in the BioMAP Diversity Plus: CASM3C Assay (AID 2283047).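 Further: sub-confluent cells exposed 48 h before staining; fitted both ways against DMSO so gain or loss of cell number.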 The conditions noted are these: primary human coronary artery smooth muscle cells.
Read-out in test [17]: serum amyloid A (SAA), SAA1 (gene 6288)
The experiment in a line: BSK_CASM3C_SAA: BioMAP Diversity Plus: CASM3C Assay for serum amyloid A (SAA) Biomarker Activity (AID 2283049).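 Further: SAA protein level quantified by ELISA.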 The conditions noted are these: primary human coronary artery smooth muscle cells; actives raise or lower the signal.

Read-out in test [18]: Tissue Factor, F3 (gene 2152)
The experiment in a line: BSK_CASM3C_TissueFactor: BioMAP Diversity Plus: CASM3C Assay for Tissue Factor Biomarker Activity (AID 2283052).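 Further: cell surface tissue factor protein level read by ELISA.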 The conditions noted are these: primary human coronary artery smooth muscle cells; actives raise or lower the signal.

Read-out in test [19]: Interferon-gamma inducible Protein 10 (IP10), CXCL10 (gene 3627)
The test is described as follows: BSK_hDFCGF_IP10: BioMAP Diversity Plus: hDFCGF Assay for Interferon-gamma inducible Protein 10 (IP10) Biomarker Activity (AID 2283053). The conditions noted are these: primary human foreskin fibroblasts; actives raise or lower the signal. The gist of the method: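 Primary human foreskin fibroblasts exposed to chemicals for 24 h. IP-10 measured by ELISA; changes fitted bidirectionally against DMSO baseline.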

Read-out in test [20]: Epidermal growth factor receptor (EGFR), EGFR (gene 1956)
The experiment in a line: BSK_hDFCGF_EGFR: BioMAP Diversity Plus: hDFCGF Assay for Epidermal growth factor receptor (EGFR) Biomarker Activity (AID 2283057). The conditions noted are these: primary human foreskin fibroblasts; actives raise or lower the signal. The method in brief:
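Primary human foreskin fibroblasts (hDFCGF system), sampled 24 h after dosing; EGFR quantified by ELISA. Bidirectional fit relative to DMSO baseline; SRB total-protein staining in parallel cultures for cytotoxicity.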

Chain of E-selectin (Homo sapiens) (P16581 whole entry, looked up): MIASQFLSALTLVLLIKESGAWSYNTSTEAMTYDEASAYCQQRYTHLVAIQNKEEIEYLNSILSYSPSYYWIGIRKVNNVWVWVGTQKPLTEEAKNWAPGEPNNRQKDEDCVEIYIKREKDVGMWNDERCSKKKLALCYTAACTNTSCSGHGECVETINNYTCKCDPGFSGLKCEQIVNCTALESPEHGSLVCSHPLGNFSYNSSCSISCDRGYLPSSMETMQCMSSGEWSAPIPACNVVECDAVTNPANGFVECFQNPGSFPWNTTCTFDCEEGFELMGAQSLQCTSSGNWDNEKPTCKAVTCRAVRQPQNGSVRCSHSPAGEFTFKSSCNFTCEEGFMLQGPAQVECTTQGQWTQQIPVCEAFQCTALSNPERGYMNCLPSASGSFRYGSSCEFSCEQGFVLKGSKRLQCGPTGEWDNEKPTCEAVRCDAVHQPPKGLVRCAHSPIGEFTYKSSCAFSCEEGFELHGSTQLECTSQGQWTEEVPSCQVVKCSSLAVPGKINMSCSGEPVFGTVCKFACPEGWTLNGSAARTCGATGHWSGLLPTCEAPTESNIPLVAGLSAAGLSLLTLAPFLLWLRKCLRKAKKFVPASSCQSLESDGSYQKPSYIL

With `CC(C)CCCCCCCOP(=O)(Oc1ccccc1)Oc1ccccc1`, the half-maximal activity concentration (AC50) is 11.2 µM (active) in test [1]; 20 µM (active) in test [2]; 10.1 µM (active) in [3]; 20 µM (active) in [4]; 32.6 µM (active) in test [6]; 20 µM (active) in test [7]. The AC50 is 25.1 µM (active) in test [8]; 28 µM (active) in test [9]; 6.45 µM (active) in test [14]; 9.26 µM (active) in test [19]; 3.97 µM (active) in test [20]. The result in test [5], in test [10], in [11], in test [12], in test [13] and in test [15] was inactive. Moreover, the result in [16], in test [17] and in [18] was inactive.
Turning to `O=P1(NCCCl)OCCCN1CCCl` (stereo not given), the outcome in test [1], in test [2], in test [3], in test [4], in [5] and in test [6] was inactive. In addition, the outcome in test [7], in test [8], in test [9], in test [10], in test [11] and in test [12] was inactive. Further, the outcome in [13], in test [14], in [15], in test [16], in test [17] and in [18] was inactive. For the same molecule, the outcome in test [19] and in test [20] was inactive.
Consider `CC(C)CCCCCCCOC(=O)c1ccccc1C(=O)OCCCCCCCC(C)C`, for which the outcome in test [1], in [2], in test [3], in [4], in test [5] and in test [6] was inactive. Also, the outcome in [7], in test [8], in test [9], in test [10], in test [11] and in test [12] was inactive. In addition, the outcome in [13], in test [14], in test [15], in test [16], in [17] and in test [18] was inactive. Besides, the result in test [19] and in test [20] was inactive.
On to `Oc1cc(Cl)ccc1Cl`, for which the result in test [1], in test [2], in [3], in test [4], in [5] and in [6] was inactive. Besides, the outcome in test [7], in test [8], in test [9], in test [10], in [11] and in [12] was inactive. For the same molecule, the result in test [13], in test [14], in test [15], in [16], in test [17] and in [18] was inactive. The result in [19] and in test [20] was inactive.
Regarding `O=C1C=CC(=O)C=C1`, the AC50 was 13.8 µM (active) and 20 µM (active) in test [1]; 20 µM (active) and 28.6 µM (active) in [2]; 26.2 µM (active) and 6.35 µM (active) in [3]; 13.4 µM (active) and 8.64 µM (active) in test [4]; 5.14 µM (active) and 4.77 µM (active) in test [5]; 16.1 µM (active) and 20 µM (active) in [8]. The AC50 in test [9] was 16.3 µM (active) and 30.9 µM (active); in test [13], 10.9 µM (active) and 20 µM (active); in [16], 30.4 µM (active) and 15.2 µM (active); in [19] it was 16.8 µM (active) and 23.7 µM (active). In addition, the result in [6], in test [7], in [10], in [11], in test [12] and in test [14] was inactive. Also, the outcome in test [15], in test [17], in [18] and in test [20] was inactive.
Consider `O=[N+]([O-])c1ccc(Cl)cc1`, for which the outcome in [1], in test [2], in [3], in test [4], in test [5] and in [6] was inactive. For the same molecule, the result in [7], in [8], in test [9], in test [10], in test [11] and in test [12] was inactive. Moreover, the outcome in [13], in test [14], in test [15], in [16], in [17] and in test [18] was inactive. The outcome in test [19] and in test [20] was inactive.

In general, AC50 refers to the concentration at which the activity in the assay is half-maximal.
